This note sets out measurements from article PMC4336329 (PLoS ONE, 2015).

The whole screen tested about 310,000 compounds, of which about 14,000 (4.5%) showed an effect of 50% or more. Effects have a minus sign here. For the sample, strong results were picked, then their nearest neighbours and some compounds at random.
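Note: peak tail current of the secondary pulse compared with the same well before compound.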

The experiment deals with human ether-à-go-go-related gene (hERG) potassium channel (human, UniProt Q12809). The experiment is described as follows: primary screen, population patch clamp on CHO cells stably expressing hERG; higher = less effect of the substance.
human ether-à-go-go-related gene (hERG) potassium channel, sequence (Q12809 whole entry, looked up): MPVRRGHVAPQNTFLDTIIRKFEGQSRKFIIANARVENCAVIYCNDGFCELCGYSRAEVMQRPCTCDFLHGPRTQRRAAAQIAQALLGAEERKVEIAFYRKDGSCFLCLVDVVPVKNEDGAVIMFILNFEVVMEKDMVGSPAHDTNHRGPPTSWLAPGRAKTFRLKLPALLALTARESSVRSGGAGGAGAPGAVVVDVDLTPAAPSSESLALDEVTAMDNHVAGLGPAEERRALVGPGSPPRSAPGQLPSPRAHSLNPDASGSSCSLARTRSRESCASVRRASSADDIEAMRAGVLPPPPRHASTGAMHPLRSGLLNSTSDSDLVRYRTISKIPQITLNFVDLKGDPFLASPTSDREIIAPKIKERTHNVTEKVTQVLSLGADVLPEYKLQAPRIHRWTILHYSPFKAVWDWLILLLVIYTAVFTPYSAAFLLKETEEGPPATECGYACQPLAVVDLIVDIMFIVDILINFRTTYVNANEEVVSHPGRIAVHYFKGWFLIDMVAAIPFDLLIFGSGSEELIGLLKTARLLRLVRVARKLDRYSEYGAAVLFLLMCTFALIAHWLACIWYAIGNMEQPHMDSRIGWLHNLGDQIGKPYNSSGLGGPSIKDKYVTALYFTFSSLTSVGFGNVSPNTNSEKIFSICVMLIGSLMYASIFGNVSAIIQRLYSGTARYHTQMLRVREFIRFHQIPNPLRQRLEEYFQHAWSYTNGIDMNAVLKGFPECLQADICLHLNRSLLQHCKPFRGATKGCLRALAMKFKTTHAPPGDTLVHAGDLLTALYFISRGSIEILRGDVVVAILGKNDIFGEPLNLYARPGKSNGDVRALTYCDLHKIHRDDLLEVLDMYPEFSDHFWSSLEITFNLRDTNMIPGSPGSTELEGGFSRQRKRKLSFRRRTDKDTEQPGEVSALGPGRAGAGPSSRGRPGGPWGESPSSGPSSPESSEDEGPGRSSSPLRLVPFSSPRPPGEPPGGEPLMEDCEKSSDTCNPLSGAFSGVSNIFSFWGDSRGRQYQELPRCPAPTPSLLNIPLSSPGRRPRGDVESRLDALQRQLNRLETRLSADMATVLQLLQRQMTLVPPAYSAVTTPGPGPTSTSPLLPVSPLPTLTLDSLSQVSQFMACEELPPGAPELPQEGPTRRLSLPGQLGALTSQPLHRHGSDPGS
Turning to `O=C(CNC1CCCCC1)Nc1ccc(S(=O)(=O)N2CCCCC2)cc1`, the “hERG current change (%, negative = inhibition) at 10uM” value is 2.13%.
As for `CCCC1=C(C(=O)OCC)C(c2c(C)nn(-c3ccccc3)c2Cl)C(C#N)=C(N)O1` (centres unmarked), the figure is -16.1%; as for `CCN(CC)S(=O)(=O)c1ccc(NC(=O)CNC2CCCCC2)cc1.O=C(O)C(=O)O`, -7.08%.
Next, `CCC(=O)N1CCN(c2ccc(NC(=O)c3ccc4c(c3)OCO4)cc2)CC1`: -0.905%; `O=C(NCC(=O)N(CCc1ccccc1)C(C(=O)NC1CCCC1)c1cccnc1)c1ccco1` (centres unmarked): -43.8%; `COC(=O)c1ccc(OCC(O)CNCC(c2ccc(OC)cc2)N(C)C)c(OC)c1` (centres unmarked): -21.4%.
Take `Clc1cccc(N/N=C/c2ccncc2)c1`: the “hERG current change (%, negative = inhibition) at 10uM” value is -10.2%.
Next, `Cc1ccc(CSc2[nH]c(=O)ncc2C)cc1`: 10.7%.
Next, `OCC(O)/C=N/Nc1nc2ccccc2s1` (centres unmarked): 14%; `CCC(C)N1C(=S)SC(C)(C)C1N(O)C(=O)NC1CCCCC1` (centres unmarked): 9.19%; `O=C(O)CC1SC(=O)NC1=O` (centres unmarked): 4.76%.
Take `c1ccc(CN2CCN(c3ncnc4c3[nH]c3ccccc34)CC2)cc1`: the “hERG current change (%, negative = inhibition) at 10uM” value is given as -62.5%.
As for `CC1(C)CC(CC(=O)NNc2nc(-c3ccccc3)cs2)C(=O)O1` (centres unmarked), the figure is -2.28%.
As for `Cn1c(=O)c2c(nc(SCCN3CCOCC3)n2C)n(C)c1=O`, the figure is 16.9%; as for `O=c1[nH]c2cc3c(cc2cc1CN(CCO)S(=O)(=O)c1ccccc1)OCCO3`, -19%.
For the compound `COc1ccc(OCc2cc(C(=O)N3CCN(C4CCCC4)CC3)no2)c(Cl)c1`, the “hERG current change (%, negative = inhibition) at 10uM” value came out at -29.6%.
As for `COc1cccc(NC(=O)C(c2ccccc2)N2CCNC(=O)C2)c1` (centres unmarked), the figure is -7.23%.
As for `COc1ccccc1NC(=O)Cn1cncc1-c1ccc([N+](=O)[O-])cc1`, the figure is 2.57%; as for `COCCNc1c(-c2ccc(OC)cc2)nc2ccc(Cl)cn12`, -39.5%.
Next, `CCCNC(=O)c1cccc(S(=O)(=O)N2CC3(C)CC2CC(C)(C)C3)c1` (centres unmarked): -57.6%.
As for `O=c1nc2ccc(Cl)cn2c2ccc(S(=O)(=O)N3CCCCC3)cc12`, the “hERG current change (%, negative = inhibition) at 10uM” value came to -0.392%.
Next, `CCN(CC(=O)NCCc1ccc(Cl)cc1)Cc1nc2ccccc2c(=O)[nH]1`: -53.3%.
As for `CCN(CC)CCNC(=O)c1ccc(Cl)c(S(=O)(=O)N2CCCCCC2)c1.Cl`, the figure is -67.4%; as for `O=C(Cc1ccc(Cl)cc1Cl)NCC1(N2CCOCC2)CCCCC1`, 5.44%; as for `COc1ccc2[nH]c3c(c2c1)CCNC3=O`, 7.33%.
`CS(=O)(=O)c1ccc(NCC2CCCO2)c([N+](=O)[O-])c1` (centres unmarked): the “hERG current change (%, negative = inhibition) at 10uM” value is 9.48%.
Consider `COc1ccc2ccccc2c1CNc1nnnn1C`, for which the “hERG current change (%, negative = inhibition) at 10uM” value is on record as 17.9%.
Next, `Oc1ccc(/C=N/NC2=NCCCCC2)cc1`: -16.2%; `O=C(NCCc1nc2ccccc2[nH]1)/C(=C/c1ccco1)NC(=O)c1ccc(Br)o1`: -63.2%.
Regarding `CCOC(=O)c1[nH]c2ccccc2c1NC(=S)Nc1cccc(C)c1C`, the “hERG current change (%, negative = inhibition) at 10uM” value is -5.81%.
For `O=C(NCCN1CCOCC1)c1ccc2c(c1)ncn2C1CCCC1`, the “hERG current change (%, negative = inhibition) at 10uM” value is recorded as -6.39%.
Next, `CN(C)C(=S)SCC(=O)Nc1cccc(C(F)(F)F)c1`: -54.6%; `COc1ccccc1N1CCN(Cc2nc(N)nc(Nc3ccccc3)n2)CC1`: -69.6%; `Cc1ccc(CSCCNC(=O)c2ccc(Cl)c(S(=O)(=O)N3CCOCC3)c2)cc1`: -40.5%.
Next, `Nc1cc[n+](CC(=O)c2ccc3c(c2)OCCO3)cc1.[Br-]`: -0.154%.
As for `COc1ccc(CCn2c(=N)c(C(=O)NCC3CCCO3)cc3c(=O)n4ccccc4nc32)cc1OC` (centres unmarked), the figure is -75.9%; as for `O=C1NC(c2ccc3c(c2)OCO3)Nc2ccccc21` (centres unmarked), 10.5%; as for `O=C(COC(=O)c1cccs1)Nc1cccc(Cl)c1`, 10.2%.
On to `COc1ccc(F)cc1C(=O)C1CCCN(Cc2c(C)n(C)n(-c3ccccc3)c2=O)C1` (centres unmarked), for which the “hERG current change (%, negative = inhibition) at 10uM” value turned out to be -11.5%.
In the case of `O=C(Oc1ccc2c3c(c(=O)oc2c1)CCCC3)c1cccs1`, the “hERG current change (%, negative = inhibition) at 10uM” value was -4.43%.
As for `Fc1ccc(CNCCc2ccccc2)cc1.O=C(O)C(=O)O`, the “hERG current change (%, negative = inhibition) at 10uM” value is on record as -18.2%.
Regarding `CCOc1ccc(S(=O)(=O)N2CCCC(C(=O)NCc3ccco3)C2)cc1` (centres unmarked), the “hERG current change (%, negative = inhibition) at 10uM” value is -4.45%.
Next, `Cc1c(Cc2ccccc2)sc(NC(=O)/C=C/c2cccc3ccccc23)c1C(N)=O`: 20%; `COCCCNC(=O)Cn1nnc(-c2ccc(NC(=O)c3ccccc3OC)cc2)n1`: 6.89%.
For `CC(=O)c1c(C)nc(-c2ccc3c(c2)OCO3)n1O`, the “hERG current change (%, negative = inhibition) at 10uM” value was 0.643%.
As for `COc1ccc(CCNC(=O)C2CCN(S(=O)(=O)c3c(C)noc3C)CC2)cc1OC`, the figure is -16.9%; as for `CCC1CCCCN1C(=S)NCc1ccccc1` (centres unmarked), -1.29%.
Regarding `COC(=O)Cc1csc(Nc2ccc(Cl)cc2)n1`, the “hERG current change (%, negative = inhibition) at 10uM” value was 7.01%.
Next, `Nc1c(C(=O)O)cnc2nc(N3CCOCC3)nn12`: 21.7%; `CN1CCN(c2ccc(C(F)(F)F)cc2NC(=O)c2ccco2)CC1`: -54.5%.
As to `O=C(COc1ccccc1)N1CCN(C2CCCC2)CC1.O=C(O)C(=O)O`, the “hERG current change (%, negative = inhibition) at 10uM” value was -13.2%.
Next, `CN1C(=O)/C(=C/c2cccn2-c2ccc3ccccc3c2)C(=O)NC1=S`: 12.2%.
Next, `NS(=O)(=O)c1ccc(NC(=O)c2c(Cl)cccc2Cl)cc1`: 9.38%; `CCOc1ccc(/C=N/NC2=NCCCCC2)cc1`: -69.3%; `O=C(COc1ccc(C(=O)c2ccccc2)cc1)NCc1ccc(F)cc1`: -6.64%.
As for `CC(=O)c1cccc(NC(=O)c2cc(C)nn2-c2ccccc2)c1`, the figure is -21%; as for `COCCCn1c(=N)c(C(=O)NC2CCCCC2)cc2c(=O)n3ccccc3nc21`, -78.8%; as for `COC(=O)c1ccc2c(c1)C(C)(C)C(/C=C/c1ccccc1O)=[N+]2C.[I-]`, -69.5%.
`CCOc1nc(Nc2ccc(F)cc2)nc(N2CCN(c3ccc(OC)cc3)CC2)n1`: the “hERG current change (%, negative = inhibition) at 10uM” value worked out at -14.7%.
Regarding `CCOc1ccc(NC(=S)N(CCOC)C2CCN(C(C)C)CC2)cc1`, the “hERG current change (%, negative = inhibition) at 10uM” value is on record as -29%.
Next, `COCCCNC(=O)c1ccc2c(c1)nc(C)n2-c1cccc(C)c1`: 6.05%; `O=C(NCCNC(=O)c1ccc(-c2ccc(Cl)c(Cl)c2)o1)c1cnccn1`: -71.6%.
Next, `Cc1ccnc(NC(=O)C2CCN(S(=O)(=O)c3ccc4ccccc4c3)CC2)c1`: 7.94%; `COc1ccc(N2CCN(Cc3cc4c(cc3O)CCC4)CC2)cc1`: -12.4%; `Cc1c(C)c2ccc(OCC(=O)NCCCn3ccnc3)cc2oc1=O`: 14%.
As for `O=C(NCCN1CCOCC1)c1ccc(F)cc1`, the figure is 1.66%; as for `CCc1cccc2c(C(=S)N3CCCC3)c[nH]c12`, 8.97%.
For the compound `Cc1ccc(NC(=O)N2CCC(C(=O)NCc3ccc(F)cc3)CC2)cc1`, the “hERG current change (%, negative = inhibition) at 10uM” value is listed as -52.2%.
Next, `CCc1noc(C)c1C(=O)Nc1cc(S(=O)(=O)N2CCOCC2)ccc1OC(C)C`: -45.1%; `CC1CN(C(c2cccs2)c2sc3ncnn3c2O)CC(C)O1` (centres unmarked): 19.5%.
For `O=C1NC(=O)C(=Cc2ccc(N3CCOCC3)cc2)C(=O)N1`, the “hERG current change (%, negative = inhibition) at 10uM” value was found to be 12.9%.
For the compound `CSc1ncccc1C(=O)NCCc1ccccc1`, the “hERG current change (%, negative = inhibition) at 10uM” value was 7.94%.
As for `CC(C)OC(=O)CC(=O)CSc1nc2c(c(-c3cccs3)c1C#N)CCC2`, the figure is -8.89%.
As for `COc1ccc(-c2cc3nc(C)c(CCC(=O)N4CCN(c5ccccn5)CC4)c(C)n3n2)c(OC)c1`, the figure is -36%; as for `CCC1=NN(C(=O)Cc2ccccc2)C(O)(c2ccncc2)C1` (centres unmarked), 28.9%.
Regarding `COc1ccc(/C=N/n2c(=O)[nH]c3c([nH]c4ccc(F)cc43)c2=O)cc1CN1CCCCC1`, the “hERG current change (%, negative = inhibition) at 10uM” value was -19.1%.
Regarding `Cc1c2cnn(CC(=O)N3CCC4(CC3)OCCO4)c(=O)c2c(C)n1Cc1cccc(Cl)c1`, the “hERG current change (%, negative = inhibition) at 10uM” value is on record as 1.18%.
For the compound `Cc1ccc2nc(=O)c(NNc3ccccc3)cnc2c1`, the “hERG current change (%, negative = inhibition) at 10uM” value was 15.6%.
Regarding `COc1ccccc1-c1nnc(SC)n1C`, the “hERG current change (%, negative = inhibition) at 10uM” value is given as 36.9%.
Next, `Cc1cc(NC(=O)c2ccccc2)n(-c2ccccc2)n1`: 30.8%; `CCN1CCc2c(sc(NC(=O)c3ccc(S(=O)(=O)N4CCOCC4)cc3)c2C(=O)OC)C1.Cl`: -42.2%; `C#Cc1ccc([C@@H]2C=C(C(=O)NC3CC3)O[C@H](OCc3ccc(CO)cc3)C2)cc1`: -3.96%.
Regarding `O=C(NCc1ccc(Cl)cc1)c1cc2c(s1)CS(=O)(=O)C2`, the “hERG current change (%, negative = inhibition) at 10uM” value is listed as -15.1%.
Take `COc1ccc(NC(=O)CSCC(=O)N(C)CC(=O)Nc2c(C)cccc2C)cc1`: the “hERG current change (%, negative = inhibition) at 10uM” value was -0.574%.
As for `O=[N+]([O-])c1ccc(CSc2nc3ccccc3[nH]2)cc1`, the figure is -54.2%; as for `Cc1cc(Br)c(NC(=O)Cn2c([N+](=O)[O-])cnc2C)cc1C`, 4.01%.
Take `CCn1c(=N)n(CC(O)COc2cccc(C)c2)c2ccccc21.Cl` (centres unmarked): the “hERG current change (%, negative = inhibition) at 10uM” value is -58.6%.
Next, `CN(Cc1nc2ccccc2[nH]1)C(=O)C1CCC(=O)N(CCc2cccc(F)c2)C1` (centres unmarked): 4.23%; `COc1ccc(N2CN=C3SCC(=O)N3C2)cc1`: 11.5%.
